# Records with an inconclusive call do not appear. Where a call stands in place of a potency, no number is given. Calls of active or inactive are those of the source. Calls come from the whole dose curve; as a rule, active = well fitted curve in the direction sought with a large enough effect; inconclusive = small, poorly fitted or top-dose-only effect, or another doubt; inactive = no such curve, though single readings can be large; an effect the other way counts as inactive or inconclusive.
# Assays:
# [1] = S16 Schwann cell viability assay (CellTiter-Glo assay) (AID 624031);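 note: native untransfected S16 rat Schwann cells; cellular ATP luminescence as a viability measure; nearly all actives have a fitted effect of over 70% in size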
# Method in brief: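 Cells were seeded at 500-750 per well in phenol red-free DMEM with 10% FBS and left overnight. Compounds or DMSO were pinned in, incubation ran 24 h at 37 °C/5% CO2, then CellTiter-Glo reagent was added and luminescence measured.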
# AS120 = experiment: qHTS profiling for inhibitors of Plasmodium falciparum proliferation (AID 504749); note: nearly all actives have a fitted effect of over 60% in size; note: potency is the fitted concentration of half-maximal effect; conditions: P. falciparum in erythrocytes, SYBR Green DNA, 72 h; series mostly up to 12.8 µM
# Method in brief: (§1)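 Each compound contacts P. falciparum-infected red blood cells for 72 h at 37 C; lysis buffer (Tris, EDTA, saponin, Triton X, SYBR Green I) is added and fluorescence measured next morning; values normalized to controls.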
# C2A = experiment: as above; conditions: P. falciparum in erythrocytes, SYBR Green DNA, 72 h; series mostly up to 12.8 µM
# Method in brief: as §1
# CP185 = experiment: as above; conditions: P. falciparum in erythrocytes, SYBR Green DNA, 72 h; series mostly up to 12.8 µM
# Method in brief: as §1
# CP192 = experiment: as above; conditions: P. falciparum in erythrocytes, SYBR Green DNA, 72 h; series mostly up to 12.8 µM
# Method in brief: as §1
# CP211 = experiment: as above; conditions: P. falciparum in erythrocytes, SYBR Green DNA, 72 h; series mostly up to 12.8 µM
# Method in brief: as §1
# CP237 = experiment: as above; conditions: P. falciparum in erythrocytes, SYBR Green DNA, 72 h; series mostly up to 12.8 µM
# Method in brief: as §1
# CP256 = experiment: as above; conditions: P. falciparum in erythrocytes, SYBR Green DNA, 72 h; series mostly up to 12.8 µM
# Method in brief: as §1
# CP262 = experiment: as above; conditions: P. falciparum in erythrocytes, SYBR Green DNA, 72 h; series mostly up to 12.8 µM
# Method in brief: as §1
# CP266 = experiment: as above; conditions: P. falciparum in erythrocytes, SYBR Green DNA, 72 h; series mostly up to 12.8 µM
# Method in brief: as §1
# CP268 = experiment: as above; conditions: P. falciparum in erythrocytes, SYBR Green DNA, 72 h; series mostly up to 12.8 µM
# Method in brief: as §1
# CP286 = experiment: as above; conditions: P. falciparum in erythrocytes, SYBR Green DNA, 72 h; series mostly up to 12.8 µM
# Method in brief: as §1
# CP291 = experiment: as above; conditions: P. falciparum in erythrocytes, SYBR Green DNA, 72 h; series mostly up to 12.8 µM
# Method in brief: as §1
# CP305 = experiment: as above; conditions: P. falciparum in erythrocytes, SYBR Green DNA, 72 h; series mostly up to 12.8 µM
# Method in brief: as §1
# CP325 = experiment: as above; conditions: P. falciparum in erythrocytes, SYBR Green DNA, 72 h; series mostly up to 12.8 µM
# Method in brief: as §1
# CP329 = experiment: as above; conditions: P. falciparum in erythrocytes, SYBR Green DNA, 72 h; series mostly up to 12.8 µM
# Method in brief: as §1
# ICS = experiment: as above; conditions: P. falciparum in erythrocytes, SYBR Green DNA, 72 h; series mostly up to 12.8 µM
# Method in brief: as §1
# N140 = experiment: as above; conditions: P. falciparum in erythrocytes, SYBR Green DNA, 72 h; series mostly up to 12.8 µM
# Method in brief: as §1
# TAB109 = experiment: as above; conditions: P. falciparum in erythrocytes, SYBR Green DNA, 72 h; series mostly up to 12.8 µM
# Method in brief: as §1
# TAB113 = experiment: as above; conditions: P. falciparum in erythrocytes, SYBR Green DNA, 72 h; series mostly up to 12.8 µM
# Method in brief: as §1
SMILES,outcome [1],Potency (AS120),Potency (C2A),Potency (CP185),Potency (CP192),Potency (CP211),Potency (CP237),Potency (CP256),Potency (CP262),Potency (CP266),Potency (CP268),Potency (CP286),Potency (CP291),Potency (CP305),Potency (CP325),Potency (CP329),Potency (ICS),Potency (N140),Potency (TAB109),Potency (TAB113)
OCC1OC(n2cnc3c(=S)nc[nH]c32)C(O)C1O (configuration not stated),inactive,inactive,inactive,inactive,inactive,inactive,inactive,inactive,inactive,inactive,inactive,inactive,inactive,inactive,inactive,inactive,inactive,inactive,inactive,inactive
N[C@@H]1C(O)OC(CO)C(O)C1O (some centres not stated),inactive,inactive,inactive,inactive,–,inactive,inactive,inactive,–,inactive,inactive,inactive,inactive,inactive,inactive,inactive,inactive,inactive,inactive,inactive
OCC1OC([S-])[C@H](O)C(O)C1O.[Au+] (some centres not stated),inactive,inactive,inactive,inactive,inactive,inactive,inactive,inactive,inactive,inactive,inactive,inactive,inactive,inactive,inactive,inactive,inactive,inactive,inactive,inactive
NC(CCC(=O)N[C@@H](CS)C(=O)NCC(=O)O)C(=O)O (some centres not stated),–,–,10 µM (active),–,–,–,3.55 µM (active),8.91 µM (active),inactive,inactive,–,–,–,–,–,–,1.26 µM (active),4.47 µM (active),4.47 µM (active),7.94 µM (active)
CCC1OC(=O)C(C)[C@@H](O[C@H]2C[C@@](C)(OC)C(O)C(C)O2)C(C)[C@@H](O[C@@H]2OC(C)CC(N(C)C)C2O)[C@@](C)(O)CC(C)C(=O)[C@@H](C)C(O)[C@]1(C)O (some centres not stated),inactive,inactive,inactive,inactive,inactive,inactive,inactive,inactive,inactive,inactive,inactive,inactive,inactive,inactive,inactive,inactive,inactive,inactive,–,inactive
CCC1OC(=O)CC(O)C(C)[C@@H](O[C@@H]2OC(C)[C@H](O[C@@H]3C[C@@](C)(O)C(O)C(C)O3)C(N(C)C)C2O)[C@H](CC=O)CC(C)C(=O)/C=C/C(C)=C/[C@@H]1COC1OC(C)C(O)C(OC)[C@@H]1OC (some centres not stated),inactive,–,–,–,–,–,–,1.41 µM (active),–,–,–,1 µM (active),–,–,–,–,2.82 µM (active),–,0.891 µM (active),–
CC(=O)OCC(=O)[C@@]12OC3(CCCC3)OC1CC1C3CCC4=CC(=O)C=C[C@@]4(C)[C@]3(F)C(O)C[C@]12C (some centres not stated),inactive,11.2 µM (active),inactive,inactive,inactive,inactive,–,inactive,inactive,inactive,inactive,–,inactive,inactive,inactive,inactive,12.6 µM (active),11.2 µM (active),–,–
COc1ccc(-c2cc(=O)c3c(O)cc(O[C@H]4OC(COC5OC(C)C(O)C(O)[C@H]5O)C(O)C(O)C4O)cc3o2)cc1O (some centres not stated),inactive,inactive,inactive,inactive,inactive,inactive,inactive,inactive,inactive,inactive,inactive,inactive,–,inactive,inactive,inactive,inactive,inactive,inactive,inactive
CN(C)CCc1c[nH]c2ccc(CC3COC(=O)N3)cc12 (configuration not stated),inactive,inactive,inactive,inactive,inactive,inactive,inactive,inactive,–,–,inactive,inactive,inactive,inactive,inactive,inactive,inactive,inactive,inactive,inactive
CCC(=O)O[C@@]1(C(=O)CCl)C(C)CC2C3CCC4=CC(=O)C=C[C@@]4(C)[C@]3(F)C(O)C[C@]21C (some centres not stated),inactive,10 µM (active),–,–,–,–,10 µM (active),–,–,–,–,–,–,–,–,–,10 µM (active),8.91 µM (active),11.2 µM (active),–
CC[C@@]12CCCN3CCc4c(n(c5ccccc45)[C@](O)(C(=O)OC)C1)C32 (some centres not stated),inactive,inactive,inactive,inactive,inactive,inactive,inactive,inactive,inactive,inactive,inactive,inactive,inactive,inactive,inactive,inactive,–,inactive,inactive,inactive
COC1OC(CO)C(OC2OC(C(=O)O)C(OC3OC(COS(=O)(=O)O)C(OC4OC(C(=O)O)C(OC5OC(CO)C(OC6OC(C(=O)O)C(OC7OC(COS(=O)(=O)O)C(OC8OC(C(=O)O)=C[C@H](O)C8OS(=O)(=O)O)C(O)C7NC(C)=O)[C@@H](O)C6O)C(O)C5NC(C)=O)[C@@H](O)C4O)C(O)C3NC(C)=O)[C@@H](O)C2O)C(O)C1NC(C)=O (some centres not stated),inactive,–,–,–,inactive,inactive,–,–,inactive,inactive,inactive,–,inactive,inactive,inactive,inactive,12.6 µM (active),–,–,14.1 µM (active)
COC1CC(O[C@H]2/C(C)=C/CC3CC(C[C@]4(CCC(C)C(C5CCCCC5)O4)O3)OC(=O)[C@H]3C=C(C)/C(=N/O)C4OC/C(=C\C=C\[C@@H]2C)[C@@]43O)OC(C)C1O (some centres not stated),inactive,–,–,–,inactive,inactive,–,–,inactive,inactive,inactive,–,inactive,inactive,inactive,inactive,12.6 µM (active),–,–,–
CCCCCCCCCc1ccc(OCCOCCOCCOCCOCCOCCOCCOCCOCCO)cc1,–,–,inactive,inactive,inactive,–,–,–,inactive,inactive,inactive,inactive,inactive,inactive,inactive,inactive,–,–,inactive,inactive
CC1(C)S[C@H]2C(NC(=O)[C@@H](N)c3ccc(O)cc3)C(=O)N2[C@@H]1C(=O)O (some centres not stated),inactive,inactive,inactive,inactive,inactive,inactive,inactive,inactive,inactive,inactive,inactive,inactive,inactive,inactive,inactive,inactive,inactive,inactive,inactive,–
CCOC(=O)C1=CC(OC(CC)CC)C(NC(C)=O)C(N)C1 (configuration not stated),–,inactive,inactive,inactive,inactive,inactive,inactive,inactive,inactive,inactive,inactive,inactive,inactive,inactive,inactive,inactive,–,inactive,inactive,inactive
CO[C@]12C(COC(N)=O)C3=C(C(=O)C(C)=C(N)C3=O)N1CC1NC12 (some centres not stated),–,0.562 µM (active),1.26 µM (active),0.708 µM (active),–,19 µM (active),inactive,5.01 µM (active),inactive,–,–,0.501 µM (active),–,–,–,–,0.355 µM (active),0.631 µM (active),2.24 µM (active),0.891 µM (active)
CC(=O)OC1CCC2C3CCc4cc(O)ccc4C3CCC12C (configuration not stated),inactive,inactive,inactive,inactive,inactive,inactive,inactive,inactive,inactive,inactive,inactive,inactive,inactive,inactive,inactive,inactive,–,inactive,inactive,inactive
C[C@@]12C=CC(=O)C=C1CCC1C3CC(O)[C@@](O)(C(=O)CO)[C@]3(C)CC(O)[C@]12F (some centres not stated),inactive,inactive,inactive,inactive,inactive,inactive,inactive,inactive,inactive,inactive,inactive,inactive,inactive,inactive,inactive,inactive,inactive,inactive,inactive,inactive
CC(C)Oc1ccc2c(=O)cc(-c3ccccc3)oc2c1,inactive,inactive,inactive,inactive,inactive,inactive,inactive,inactive,inactive,inactive,inactive,inactive,inactive,inactive,inactive,inactive,inactive,inactive,inactive,inactive
NCC1CCC(N)C(O[C@@H]2C(O)[C@H](O[C@H]3OC(CO)C(O)C(N)C3O)[C@@H](N)C[C@H]2N)O1 (some centres not stated),inactive,inactive,inactive,inactive,inactive,inactive,inactive,inactive,inactive,inactive,inactive,inactive,inactive,inactive,inactive,inactive,inactive,inactive,inactive,inactive
CC(=O)[C@]1(O)CCC2C3C=C(Cl)C4=CC(=O)C5CC5[C@@]4(C)C3CC[C@]21C (some centres not stated),inactive,inactive,inactive,inactive,inactive,inactive,inactive,inactive,inactive,inactive,inactive,inactive,inactive,inactive,inactive,inactive,inactive,inactive,inactive,inactive
CC1C2CCC3C4CC=C5CC(N(C)C)CC[C@@]5(C)C4CC[C@@]32CN1C (some centres not stated),inactive,inactive,inactive,inactive,inactive,inactive,inactive,inactive,inactive,inactive,inactive,inactive,inactive,inactive,inactive,inactive,inactive,inactive,–,inactive
CC(=O)N[C@@H]1C(O)OC(CO)C(O)C1O (some centres not stated),inactive,inactive,inactive,inactive,inactive,inactive,inactive,inactive,inactive,inactive,inactive,inactive,inactive,inactive,inactive,inactive,inactive,inactive,inactive,inactive
